These results are taken from PubChem BioAssay (Tox21).

Unmarked numbers belong to inactive results. Results filed as inconclusive are left out. The source made the active and inactive calls. Unless noted, calls follow the shape of the dose curve; as a rule, active = well fitted curve in the direction sought with a large enough effect in the repeat runs; inconclusive = weak or mixed curves; inactive = no such curve, though single readings can be large; an effect the other way counts as inactive or inconclusive.

Assay [1] addresses Thyrotropin receptor (Homo sapiens) (UniProt P16473). The assay is described as follows: qHTS assay to identify small molecule antagonists of the thyroid stimulating hormone receptor (TSHR) signaling pathway (AID 1259385; calls by dose curve; also: nearly all actives have a fitted effect of over 20% in size). In short, it runs like this: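 TSHR-HEK293 cells (800/well) plated 18 h, then compounds with Ro20-1724 and TSH at 1.5 ng/mL final, 30 min at room temperature. cAMP quantified by HTRF (cAMP-d2/anti-cAMP-cryptate, 1 h); 15 concentrations in triplicate.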

A short description of assay [2]: qHTS assay to identify small molecule agonists of the estrogen receptor alpha (ER-alpha) signaling pathway in the presence of an antagonist - cell viability counter screen (AID 1259386).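 Also: series mostly up to about 92 µM; cells exposed to compounds for 22 h at 37 °C before the viability read; nearly all actives have a fitted effect of over 30% in size.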 In short, it runs like this:
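Cytotoxicity was measured in parallel with the ERE-luciferase agonist screen, in the same wells. The cells were VM7Luc4E2, which endogenously express ER-alpha, and treatment was with compounds plus 10.0nM ICI-182,780 for 22hr.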
A general note: In qHTS, concentration-response curves come from the screen itself.

Assay [3] has as its target Progesterone receptor (Homo sapiens) (UniProt P06401). The experiment in a line: qHTS assay to identify small molecule agonists of the progesterone receptor (PR) signaling pathway (AID 1346784; calls by dose curve; also: nearly all actives have a fitted effect of over 30% in size). In short, it runs like this: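 The screen uses PR-UAS-bla HEK 293T cells in charcoal-stripped serum (2%). Compounds are applied for 16 hr at 37C after a 6 hr pre-incubation, and reporter activity is detected with a FRET beta-lactamase substrate after 2 hr at room temperature.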

Assay [4] has the same target. The assay is described as follows: qHTS assay to identify small molecule antagonists of the progesterone receptor (PR) signaling pathway (AID 1346795; active = well fitted inhibition curve with a large enough effect in the signal ratio in the repeat runs, not every such curve was filed as active; the % refers to the signal ratio). The essentials:
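After 6 hr plating at 37C in 2% stripped-serum medium, PR-UAS-bla HEK293T cells got compounds, then 1 nM R5020. Sixteen hours later, LiveBLAzer substrate was applied for 2 hr at room temperature and fluorescence was recorded.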

Assay [5] can be described thus: qHTS assay to identify small molecule agonists of the progesterone receptor (PR) signaling pathway - cell viability counter screen (AID 1346799; calls by dose curve; also: nearly all actives have a fitted effect of over 45% in size). In short, it runs like this: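 Viability was scored by ATP luminescence (CellTiter-Glo, 30 min, room temperature) in the same wells used for the reporter readout, after 16 hr compound exposure of PR-UAS-bla HEK293T cells.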

Assay [6] in a line: qHTS assay to identify small molecule antagonists of the TGF-beta/Smad signaling pathway - cell viability counter screen (AID 1346824). Also: nearly all actives have a fitted effect of over 50% in size. The essentials:
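SBE-bla HEK 293T cells, incubated overnight, then compound plus 0.25 ng/mL TGF-beta1 (stock added) for 5 hr at 37 C. Viability was read in the same wells by CellTiter-Glo luminescence after 30 min at room temperature.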

Assay [7] is described as follows: qHTS assay to identify small molecule agonists of the TGF-beta/Smad signaling pathway - cell viability counter screen (AID 1346829). Also: top concentration of the series differs between compounds; nearly all actives have a fitted effect of over 45% in size. In short, it runs like this:
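CellTiter-Glo luminescence readout; SBE-bla HEK 293T cells, overnight plating, compound 5 hr at 37 C/5% CO2, then bla substrate 2 hr RT, then CellTiter-Glo 30 min RT.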

A short description of assay [8]: qHTS assay to identify small molecule agonists of the TGF-beta/Smad signaling pathway (AID 1346859; active = well fitted activation curve with a large enough effect in the signal ratio in the repeat runs, not every such curve was filed as active; the % refers to the signal ratio; also: series mostly up to about 77 µM). In short, it runs like this:
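Dual-wavelength fluorescence (460/530 nm emission) quantified beta-lactamase expression under the Smad binding element in HEK 293T cells following 5 hr compound treatment at 37 C.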

Assay [9] has as its target Thyrotropin-releasing hormone receptor (Homo sapiens) (UniProt P34981). The assay is described as follows: qHTS assay to identify small molecule antagonists of the thyrotropin-releasing hormone receptor (TRHR) signaling pathway (AID 1346877; active = well fitted inhibition curve with a large enough effect in the repeat runs, not every such curve was filed as active; also: series mostly up to about 51 µM). The essentials:
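Antagonism is measured as suppression of the calcium response to 1 nM TRH in TRHR-HEK293 cells that have been dye-loaded for 2 h at 37 °C after overnight plating. Each compound is tested at 15 concentrations in triplicate.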

For assay [10] the target is unchanged. The assay is described as follows: qHTS assay to identify small molecule agonists of the thyrotropin-releasing hormone receptor (TRHR) signaling pathway (AID 1346891; calls by dose curve;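 also: HEK293 cells expressing TRHR with calcium dye readout; series mostly up to about 58 µM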). The essentials:
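Kinetic fluorescence (3 min, 1 s intervals) reported intracellular calcium after compound transfer onto TRHR-Hek293 cells pre-loaded with dye for 2 h at 37 °C.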

Assay [11] in a line: Human pregnane X receptor (PXR) small molecule agonists, qHTS cell viability counter screen (AID 1346977). Also: nearly all actives have a fitted effect of over 50% in size. Also: potency is read from the fitted curve at half-maximal effect. In short, it runs like this:
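HepG2 cells stably carrying the PXR-Luc reporter are cultured with 5% charcoal-stripped FBS and treated with compounds for 24hr. CellTiter-Fluor is added at 23hr and fluorescence is read after 1hr.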

Assay [12] in a line: Caspase-3/7 induction in HepG2 cells by small molecules, qHTS assay (AID 1346978). Also: nearly all actives have a fitted effect of over 15% in size. The essentials: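 Wild-type HepG2 cells, 2,000/well, settled 5 hr at 37 C and 5% CO2, then compound-treated for 17 hr; caspase-3/7 activity read by luminescent Caspase-Glo 3/7 after 30 min at room temperature.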
The nature of assay [13]: Caspase-3/7 induction in CHO-K1 cells by small molecules, qHTS cell viability counter screen (AID 1346979). Also: nearly all actives have a fitted effect of over 35% in size. In short, it runs like this:
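Seeding: 1,500 CHO-K1 cells/well. Rest: 5hr, 37C. Treatment: compounds in DMSO, 16hr. Read: CellTiter-Fluor, 1hr, fluorescence.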

A short description of assay [14]: Caspase-3/7 induction in CHO-K1 cells by small molecules, qHTS assay (AID 1346980). Also: nearly all actives have a fitted effect of over 15% in size. The essentials: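 Wild-type CHO-K1 cells exposed to compounds for 17hr at 37 C, 5% CO2. Caspase-3/7 activity then measured by Caspase-Glo 3/7 luminescence after 30min at room temperature.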
A short description of assay [15]: Caspase-3/7 induction in HepG2 cells by small molecules, qHTS cell viability counter screen (AID 1346981). Also: series mostly up to about 92 µM; nearly all actives have a fitted effect of over 30% in size. In short, it runs like this:
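Cell viability is measured as a cytotoxicity counter screen alongside the Caspase-Glo 3/7 readout in identical wells. Wild-type HepG2 cells are treated with test compounds for 16 hr at 37 C before CellTiter-Fluor addition and a 1-hr incubation.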

For assay [16], the target named is Nuclear receptor subfamily 1 group I member 2 (Homo sapiens) (UniProt O75469). The assay is described as follows: Human pregnane X receptor (PXR) small molecule agonists, qHTS assay (AID 1346982). Also: nearly all actives have a fitted effect of over 35% in size. The essentials:
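Cells: HepG2 stably carrying PXR-Luc. Medium held 5% charcoal-stripped FBS. Compounds in DMSO added after 5 hr plating, incubated 24 hr, then luminescence quantified with ONE-Glo.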

Assay [17] deals with Nuclear receptor subfamily 1 group I member 2 (Rattus norvegicus) (UniProt Q9R1A7). The experiment in a line: Rat pregnane X receptor (rPXR) activation by small molecules, qHTS assay (AID 1346983). Also: nearly all actives have a fitted effect of over 20% in size. The following applies: rPXR luciferase reporter cells, One-Glo luminescence, 24 h; max activation: hits give high values. The essentials: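 Cell-based rPXR activation assay: rPXR cells, 2,000 per well, rested 5hr at 37 C, then exposed to compounds in DMSO for 24 hr at 37 C. Luciferase activity read by One-Glo luminescence after 30 min at room temperature.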
Sequence of Nuclear receptor subfamily 1 group I member 2 (Rattus norvegicus) (Q9R1A7 whole entry, looked up): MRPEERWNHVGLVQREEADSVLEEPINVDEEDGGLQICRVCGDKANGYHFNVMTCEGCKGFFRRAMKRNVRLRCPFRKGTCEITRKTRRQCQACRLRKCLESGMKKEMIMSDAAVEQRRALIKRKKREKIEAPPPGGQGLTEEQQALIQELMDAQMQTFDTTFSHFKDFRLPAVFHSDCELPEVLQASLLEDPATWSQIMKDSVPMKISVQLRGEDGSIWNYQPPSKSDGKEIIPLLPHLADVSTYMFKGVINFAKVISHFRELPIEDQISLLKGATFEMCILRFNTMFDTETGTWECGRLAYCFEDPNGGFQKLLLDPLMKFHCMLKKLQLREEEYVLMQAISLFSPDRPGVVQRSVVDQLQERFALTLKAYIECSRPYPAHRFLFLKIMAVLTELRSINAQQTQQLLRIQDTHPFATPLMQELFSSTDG

Assay [18] deals with Nuclear receptor subfamily 1 group I member 2 (Homo sapiens) (UniProt O75469). The experiment in a line: CYP3A4 induction through human pregnane X receptor (PXR) by small molecules, qHTS assay (AID 1346984). Also: nearly all actives have a fitted effect of over 40% in size. The essentials: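 Quantitative HTS in DPX-2 cells, i.e. HepG2 transfected with PXR response element and CYP3A4-promoter luciferase. Compounds in DMSO incubated 24hr at 37C; then P450-Glo CYP3A4 substrate, 3uM final, 3hr; One-Glo luminescence.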
Sequence of Nuclear receptor subfamily 1 group I member 2 (Homo sapiens) (O75469 whole entry, looked up): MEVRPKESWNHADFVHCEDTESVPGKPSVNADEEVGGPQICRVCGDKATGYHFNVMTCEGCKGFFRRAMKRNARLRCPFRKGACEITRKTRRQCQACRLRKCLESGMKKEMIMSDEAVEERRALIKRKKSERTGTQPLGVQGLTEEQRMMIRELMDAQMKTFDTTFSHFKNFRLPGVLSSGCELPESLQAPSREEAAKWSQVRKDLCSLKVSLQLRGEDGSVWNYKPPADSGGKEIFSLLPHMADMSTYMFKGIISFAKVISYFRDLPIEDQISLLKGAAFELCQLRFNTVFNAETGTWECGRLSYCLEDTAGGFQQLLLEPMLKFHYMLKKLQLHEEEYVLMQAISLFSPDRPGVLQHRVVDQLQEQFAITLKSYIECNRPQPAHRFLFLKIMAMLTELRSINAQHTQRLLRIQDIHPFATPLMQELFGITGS

Assay [19] can be described thus: qHTS assay to identify small molecule antagonists of the progesterone receptor (PR) signaling pathway - cell viability counter screen (AID 1346798). Also: series mostly up to about 92 µM; nearly all actives have a fitted effect of over 50% in size. In short, it runs like this: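 Viability was determined by ATP-based luminescence (CellTiter-Glo) in PR-UAS-bla HEK293T cells cultured in 2% charcoal-stripped serum and incubated 16 hr with compounds under R5020 stimulation.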
% is scaled to controls: 0 for no effect and ±100 for the full control effect.

Sequence of Thyrotropin-releasing hormone receptor (Homo sapiens) (P34981 whole entry, looked up): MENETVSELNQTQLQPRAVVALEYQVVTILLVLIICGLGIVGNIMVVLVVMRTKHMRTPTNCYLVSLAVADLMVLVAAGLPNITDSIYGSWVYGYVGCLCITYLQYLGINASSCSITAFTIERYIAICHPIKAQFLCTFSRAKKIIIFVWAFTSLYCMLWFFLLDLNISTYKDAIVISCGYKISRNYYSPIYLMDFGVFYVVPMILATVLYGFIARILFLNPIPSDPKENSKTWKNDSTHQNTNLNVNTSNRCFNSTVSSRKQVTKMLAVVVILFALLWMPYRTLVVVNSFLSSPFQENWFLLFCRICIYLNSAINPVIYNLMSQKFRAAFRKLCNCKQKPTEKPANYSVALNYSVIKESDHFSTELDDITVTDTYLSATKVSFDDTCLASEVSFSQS
Sequence of Thyrotropin receptor (Homo sapiens) (P16473 whole entry, looked up): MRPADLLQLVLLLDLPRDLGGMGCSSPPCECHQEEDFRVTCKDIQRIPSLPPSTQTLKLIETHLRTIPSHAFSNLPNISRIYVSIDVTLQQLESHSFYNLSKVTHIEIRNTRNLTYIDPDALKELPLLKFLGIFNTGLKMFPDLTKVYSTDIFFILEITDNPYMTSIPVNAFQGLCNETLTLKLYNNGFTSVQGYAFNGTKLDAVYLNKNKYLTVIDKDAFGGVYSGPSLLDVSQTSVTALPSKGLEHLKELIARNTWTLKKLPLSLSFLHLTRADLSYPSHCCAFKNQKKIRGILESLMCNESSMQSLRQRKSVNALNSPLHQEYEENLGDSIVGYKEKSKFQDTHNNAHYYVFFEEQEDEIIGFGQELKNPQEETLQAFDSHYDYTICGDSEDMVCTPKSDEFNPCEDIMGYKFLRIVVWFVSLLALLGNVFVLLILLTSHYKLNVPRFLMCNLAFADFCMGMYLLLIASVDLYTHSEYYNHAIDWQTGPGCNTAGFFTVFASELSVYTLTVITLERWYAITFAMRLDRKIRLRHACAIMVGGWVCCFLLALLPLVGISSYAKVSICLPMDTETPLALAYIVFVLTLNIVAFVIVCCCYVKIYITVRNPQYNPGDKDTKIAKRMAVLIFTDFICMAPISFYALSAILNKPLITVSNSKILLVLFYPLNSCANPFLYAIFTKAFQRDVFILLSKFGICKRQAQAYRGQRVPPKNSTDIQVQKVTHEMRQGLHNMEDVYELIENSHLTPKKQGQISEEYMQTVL
Sequence of Progesterone receptor (Homo sapiens) (P06401 whole entry, looked up): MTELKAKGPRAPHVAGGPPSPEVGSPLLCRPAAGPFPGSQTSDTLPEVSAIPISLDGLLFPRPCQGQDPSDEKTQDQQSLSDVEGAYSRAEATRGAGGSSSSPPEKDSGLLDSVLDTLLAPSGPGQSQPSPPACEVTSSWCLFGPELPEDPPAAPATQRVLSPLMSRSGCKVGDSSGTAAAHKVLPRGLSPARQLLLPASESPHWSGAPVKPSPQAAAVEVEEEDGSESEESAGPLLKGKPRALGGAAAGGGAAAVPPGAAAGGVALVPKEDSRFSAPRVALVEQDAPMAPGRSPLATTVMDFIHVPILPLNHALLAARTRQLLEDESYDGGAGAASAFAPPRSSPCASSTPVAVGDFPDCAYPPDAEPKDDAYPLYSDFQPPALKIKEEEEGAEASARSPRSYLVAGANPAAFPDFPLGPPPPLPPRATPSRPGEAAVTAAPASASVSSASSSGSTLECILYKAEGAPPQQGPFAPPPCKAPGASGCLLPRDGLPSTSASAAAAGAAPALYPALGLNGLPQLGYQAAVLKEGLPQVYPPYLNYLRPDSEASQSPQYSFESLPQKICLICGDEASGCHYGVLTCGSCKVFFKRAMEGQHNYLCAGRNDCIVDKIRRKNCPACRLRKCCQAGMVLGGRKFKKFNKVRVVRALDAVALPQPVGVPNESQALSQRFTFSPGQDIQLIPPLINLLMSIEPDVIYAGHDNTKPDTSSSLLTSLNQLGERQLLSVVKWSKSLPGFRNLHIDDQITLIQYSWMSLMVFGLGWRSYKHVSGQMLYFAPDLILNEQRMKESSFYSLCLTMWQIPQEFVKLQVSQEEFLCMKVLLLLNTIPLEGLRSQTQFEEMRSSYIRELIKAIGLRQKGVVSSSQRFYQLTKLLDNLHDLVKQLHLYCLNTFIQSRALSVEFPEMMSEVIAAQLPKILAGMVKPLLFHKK

Regarding `C[N+](C)(C)CC[N+]1(C)Cc2c(Cl)c(Cl)c(Cl)c(Cl)c2C1`, the Potency entry in [1], in [3], in [4], in assay [5], in [11] and in [13] was “inactive” in each case. Also, the Potency result in assay [16] and in [18] was “inactive” each time. Further, the result in assay [2], in assay [6], in [7], in [8], in assay [9] and in [10] was inactive. Besides, the compound was called inactive in assay [12], in assay [14] and in assay [15]. For the same compound, in assay [17], the max activation was -3.39%.
For the compound `CN(C)CCn1nnnc1SCC1=C(C(=O)O)N2C(=O)[C@@H](NC(=O)Cc3csc(N)n3)[C@H]2SC1`, the Potency result in assay [1], in [3], in assay [4], in [11], in assay [13] and in [16] was “inactive” in each case. Besides, in assay [18], the Potency result is “inactive”. The result in assay [2], in assay [6], in [7], in assay [8], in assay [9] and in assay [10] was inactive. For the same compound, the call in [12], in assay [14] and in [15] was inactive. In addition, in assay [17], the max activation is 14.1%.
In the case of `CC(C)CCCC(C)NCCC(C)C` (configuration not stated), the Potency result in [1], in [3], in assay [19], in assay [5], in [11] and in [13] was “inactive” in each case. The Potency entry in [16] was “inactive”. Also, the result in [2], in [7], in [8], in assay [9], in [10] and in assay [12] was inactive. The compound was called inactive in assay [14] and in [15].
In the case of `O=S(=O)(c1cccc2cnccc12)N1CCCNCC1`, the Potency result in assay [1], in assay [3], in assay [19] and in assay [13] was “inactive” in each case. The outcome in assay [2], in assay [6], in assay [7], in assay [8], in assay [9] and in assay [10] was inactive. Moreover, the compound was called inactive in [12], in assay [14] and in [15]. In addition, the Potency in assay [11] was 26.6 µM (active).
As to `CC(C)CCCC(C)CCCC(C)CCCCC(C)CCCC(C)CCCC(C)C` (configuration not stated), the Potency entry in assay [1], in [3], in assay [19], in assay [11] and in assay [16] was “inactive” each time. In addition, the result in assay [2], in [6], in [7], in assay [8], in [12] and in assay [14] was inactive. In addition, the call in [15] was inactive. The max activation in [17] was -0.619%.
For `CCC(=O)Nc1cccc(N)c1`, the Potency entry in assay [1], in [3], in assay [19], in [11], in assay [13] and in [16] was “inactive” each time. Further, the result in assay [2], in [6], in assay [7], in [8], in assay [9] and in assay [10] was inactive. Also, the outcome in assay [12], in assay [14] and in assay [15] was inactive.
Turning to `O=C(O)C1CCC1`, the Potency result in [1], in assay [3], in [4], in assay [19], in assay [5] and in assay [11] was “inactive” each time. Moreover, the Potency entry in [13] and in assay [16] was “inactive” each time. In addition, the call in assay [6], in [7], in assay [8], in assay [9], in [10] and in assay [12] was inactive. In addition, the call in assay [14] and in assay [15] was inactive.
Take `CCOC(=O)[C@H](CCc1ccccc1)N[C@@H](C)C(=O)N1CCC[C@H]1C(=O)O`: the Potency result in assay [1], in [19], in [5], in [11] and in [13] was “inactive” each time. For the same compound, the outcome in assay [2], in assay [7], in [8], in assay [9], in assay [10] and in [12] was inactive. The compound was classed as inactive in assay [14] and in assay [15]. Further, the max activation in [17] is -3.1%.
